Assay [1] addresses T1, Serine/threonine-protein kinase TBK1 (Homo sapiens) (UniProt Q9UHD2).
T1 sequence (whole entry): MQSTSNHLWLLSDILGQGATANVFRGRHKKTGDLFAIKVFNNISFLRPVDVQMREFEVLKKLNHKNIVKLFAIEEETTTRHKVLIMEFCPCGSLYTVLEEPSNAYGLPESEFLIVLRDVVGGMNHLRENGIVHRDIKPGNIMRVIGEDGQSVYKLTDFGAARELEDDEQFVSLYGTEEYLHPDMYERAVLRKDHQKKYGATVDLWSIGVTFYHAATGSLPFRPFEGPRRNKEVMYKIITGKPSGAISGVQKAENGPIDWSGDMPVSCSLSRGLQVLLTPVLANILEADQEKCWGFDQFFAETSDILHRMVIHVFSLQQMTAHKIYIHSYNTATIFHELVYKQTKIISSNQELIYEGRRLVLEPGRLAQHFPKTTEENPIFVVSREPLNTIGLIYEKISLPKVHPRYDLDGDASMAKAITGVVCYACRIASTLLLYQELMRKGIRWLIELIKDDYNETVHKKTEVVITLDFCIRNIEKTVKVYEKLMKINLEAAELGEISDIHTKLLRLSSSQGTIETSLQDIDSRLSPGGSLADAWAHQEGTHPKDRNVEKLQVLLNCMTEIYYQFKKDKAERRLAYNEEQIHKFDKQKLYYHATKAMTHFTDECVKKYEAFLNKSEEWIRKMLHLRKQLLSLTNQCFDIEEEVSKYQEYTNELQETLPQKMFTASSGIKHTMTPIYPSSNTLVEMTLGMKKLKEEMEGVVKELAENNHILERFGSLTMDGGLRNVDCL
Particulars: at 10 µM.

Assay [2] addresses T2, TGF-beta receptor type-1 (Homo sapiens) (UniProt P36897).
T2 sequence (whole entry): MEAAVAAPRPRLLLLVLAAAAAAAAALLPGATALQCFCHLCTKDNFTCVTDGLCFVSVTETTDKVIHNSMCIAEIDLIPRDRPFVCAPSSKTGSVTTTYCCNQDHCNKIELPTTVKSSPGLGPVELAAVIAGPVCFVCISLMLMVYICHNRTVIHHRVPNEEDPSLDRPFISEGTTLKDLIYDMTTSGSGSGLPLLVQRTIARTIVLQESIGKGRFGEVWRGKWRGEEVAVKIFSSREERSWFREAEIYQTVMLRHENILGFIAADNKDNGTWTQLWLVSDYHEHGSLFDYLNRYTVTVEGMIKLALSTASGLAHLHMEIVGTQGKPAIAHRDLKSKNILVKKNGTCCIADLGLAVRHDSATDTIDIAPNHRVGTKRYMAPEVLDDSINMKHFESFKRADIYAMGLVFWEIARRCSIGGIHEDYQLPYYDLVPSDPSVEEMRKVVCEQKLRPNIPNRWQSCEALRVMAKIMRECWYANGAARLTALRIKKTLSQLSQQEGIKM
The note with it: at 1 µM.

The target in assay [3] is T2, TGF-beta receptor type-1 (Homo sapiens). The note with it: at 10 µM.
The target in assay [4] is Insulin-like growth factor 1 receptor (Homo sapiens) (UniProt P08069). The note with it: at 1 µM.
Insulin-like growth factor 1 receptor (Homo sapiens), sequence (P08069 31-736 limits assumed): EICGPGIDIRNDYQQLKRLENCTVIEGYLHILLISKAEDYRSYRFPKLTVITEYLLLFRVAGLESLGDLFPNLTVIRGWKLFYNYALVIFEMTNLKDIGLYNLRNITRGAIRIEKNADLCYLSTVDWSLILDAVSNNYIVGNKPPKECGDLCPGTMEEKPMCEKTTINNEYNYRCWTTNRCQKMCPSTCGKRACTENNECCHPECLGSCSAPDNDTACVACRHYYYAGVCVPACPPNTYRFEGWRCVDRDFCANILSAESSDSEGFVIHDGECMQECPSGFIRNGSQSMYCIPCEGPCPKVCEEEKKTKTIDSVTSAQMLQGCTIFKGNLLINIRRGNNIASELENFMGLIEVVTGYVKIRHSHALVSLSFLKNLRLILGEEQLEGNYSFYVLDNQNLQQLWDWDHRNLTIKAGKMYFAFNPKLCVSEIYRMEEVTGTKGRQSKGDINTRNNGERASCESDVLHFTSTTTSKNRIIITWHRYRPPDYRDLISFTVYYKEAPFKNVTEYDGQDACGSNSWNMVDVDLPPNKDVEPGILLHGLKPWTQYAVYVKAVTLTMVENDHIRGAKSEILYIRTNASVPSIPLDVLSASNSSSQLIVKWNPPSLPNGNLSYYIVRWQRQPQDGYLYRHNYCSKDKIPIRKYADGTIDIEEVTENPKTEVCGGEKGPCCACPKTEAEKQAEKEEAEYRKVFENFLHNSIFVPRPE
Insulin-like growth factor 1 receptor (Homo sapiens), sequence (P08069 741-1367 limits assumed): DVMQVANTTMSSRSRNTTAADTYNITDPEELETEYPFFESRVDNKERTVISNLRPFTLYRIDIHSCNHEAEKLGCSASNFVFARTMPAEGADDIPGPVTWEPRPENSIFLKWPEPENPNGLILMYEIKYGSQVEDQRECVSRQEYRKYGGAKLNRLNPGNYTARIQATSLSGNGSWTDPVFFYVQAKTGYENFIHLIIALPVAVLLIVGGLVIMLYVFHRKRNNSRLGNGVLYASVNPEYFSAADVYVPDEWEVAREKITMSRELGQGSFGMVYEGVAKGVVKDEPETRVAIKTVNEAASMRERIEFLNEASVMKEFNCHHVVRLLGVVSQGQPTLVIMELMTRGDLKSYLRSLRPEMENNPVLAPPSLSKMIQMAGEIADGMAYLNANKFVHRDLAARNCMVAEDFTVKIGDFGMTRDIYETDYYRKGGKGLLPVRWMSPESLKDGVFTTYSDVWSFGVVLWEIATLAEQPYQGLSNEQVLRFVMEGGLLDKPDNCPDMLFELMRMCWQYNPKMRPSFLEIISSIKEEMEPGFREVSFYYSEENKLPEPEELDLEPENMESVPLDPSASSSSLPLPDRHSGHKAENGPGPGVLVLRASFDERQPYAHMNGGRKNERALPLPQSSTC
Assay [5] shares this target. The note with it: at 10 µM.
In assay [6] the target is T3, Inhibitor of nuclear factor kappa-B kinase subunit alpha (Homo sapiens) (UniProt O15111).
T3 sequence (whole entry): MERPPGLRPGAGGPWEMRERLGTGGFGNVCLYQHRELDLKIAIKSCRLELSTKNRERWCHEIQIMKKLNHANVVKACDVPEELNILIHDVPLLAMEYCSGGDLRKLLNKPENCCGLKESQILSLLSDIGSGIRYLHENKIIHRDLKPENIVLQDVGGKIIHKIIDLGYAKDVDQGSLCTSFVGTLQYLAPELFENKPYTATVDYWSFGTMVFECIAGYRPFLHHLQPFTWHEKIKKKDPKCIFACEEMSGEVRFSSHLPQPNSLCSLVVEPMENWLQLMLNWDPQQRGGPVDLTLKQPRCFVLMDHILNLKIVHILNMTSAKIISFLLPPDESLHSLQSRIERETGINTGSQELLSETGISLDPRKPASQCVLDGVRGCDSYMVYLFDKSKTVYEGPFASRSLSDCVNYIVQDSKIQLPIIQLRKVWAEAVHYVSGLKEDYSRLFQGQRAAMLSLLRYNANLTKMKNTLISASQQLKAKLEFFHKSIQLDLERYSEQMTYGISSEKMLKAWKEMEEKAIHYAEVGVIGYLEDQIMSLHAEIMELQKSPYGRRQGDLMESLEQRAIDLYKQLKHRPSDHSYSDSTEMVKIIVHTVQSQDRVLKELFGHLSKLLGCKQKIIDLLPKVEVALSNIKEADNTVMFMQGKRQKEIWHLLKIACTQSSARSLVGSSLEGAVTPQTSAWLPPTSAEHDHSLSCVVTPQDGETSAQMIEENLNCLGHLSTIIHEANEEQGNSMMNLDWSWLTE
Particulars: at 1 µM.

For assay [7], the target named is T3, Inhibitor of nuclear factor kappa-B kinase subunit alpha (Homo sapiens). Particulars: at 10 µM.
The target in assay [8] is T4, Inhibitor of nuclear factor kappa-B kinase subunit beta (Homo sapiens) (UniProt O14920).
T4 sequence (whole entry): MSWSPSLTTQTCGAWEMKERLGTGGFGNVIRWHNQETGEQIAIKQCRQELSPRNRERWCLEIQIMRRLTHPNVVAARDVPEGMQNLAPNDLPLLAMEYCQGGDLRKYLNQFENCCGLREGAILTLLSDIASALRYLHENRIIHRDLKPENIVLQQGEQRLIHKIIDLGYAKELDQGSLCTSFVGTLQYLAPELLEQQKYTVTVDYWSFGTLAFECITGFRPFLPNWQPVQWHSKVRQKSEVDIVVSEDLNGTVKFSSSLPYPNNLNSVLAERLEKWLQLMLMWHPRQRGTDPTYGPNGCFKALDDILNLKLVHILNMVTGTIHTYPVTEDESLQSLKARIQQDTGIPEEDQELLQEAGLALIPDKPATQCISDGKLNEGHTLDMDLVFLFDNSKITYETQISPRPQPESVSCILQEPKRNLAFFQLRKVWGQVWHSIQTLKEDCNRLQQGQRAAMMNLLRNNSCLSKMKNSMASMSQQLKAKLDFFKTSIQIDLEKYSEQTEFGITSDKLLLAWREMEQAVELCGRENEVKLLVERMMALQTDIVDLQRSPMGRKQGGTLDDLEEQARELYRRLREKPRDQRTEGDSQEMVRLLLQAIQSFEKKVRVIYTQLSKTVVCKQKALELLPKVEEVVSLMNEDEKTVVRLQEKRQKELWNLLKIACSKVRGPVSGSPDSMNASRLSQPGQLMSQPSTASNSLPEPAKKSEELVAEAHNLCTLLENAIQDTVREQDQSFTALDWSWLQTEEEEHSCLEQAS
Particulars: at 1 µM.

The target of assay [9] is T4, Inhibitor of nuclear factor kappa-B kinase subunit beta (Homo sapiens). Particulars: at 10 µM.
Assay [10] deals with Insulin receptor (Homo sapiens) (UniProt P06213). The note with it: at 1 µM.
Insulin receptor (Homo sapiens), sequence (P06213 28-758 limits assumed): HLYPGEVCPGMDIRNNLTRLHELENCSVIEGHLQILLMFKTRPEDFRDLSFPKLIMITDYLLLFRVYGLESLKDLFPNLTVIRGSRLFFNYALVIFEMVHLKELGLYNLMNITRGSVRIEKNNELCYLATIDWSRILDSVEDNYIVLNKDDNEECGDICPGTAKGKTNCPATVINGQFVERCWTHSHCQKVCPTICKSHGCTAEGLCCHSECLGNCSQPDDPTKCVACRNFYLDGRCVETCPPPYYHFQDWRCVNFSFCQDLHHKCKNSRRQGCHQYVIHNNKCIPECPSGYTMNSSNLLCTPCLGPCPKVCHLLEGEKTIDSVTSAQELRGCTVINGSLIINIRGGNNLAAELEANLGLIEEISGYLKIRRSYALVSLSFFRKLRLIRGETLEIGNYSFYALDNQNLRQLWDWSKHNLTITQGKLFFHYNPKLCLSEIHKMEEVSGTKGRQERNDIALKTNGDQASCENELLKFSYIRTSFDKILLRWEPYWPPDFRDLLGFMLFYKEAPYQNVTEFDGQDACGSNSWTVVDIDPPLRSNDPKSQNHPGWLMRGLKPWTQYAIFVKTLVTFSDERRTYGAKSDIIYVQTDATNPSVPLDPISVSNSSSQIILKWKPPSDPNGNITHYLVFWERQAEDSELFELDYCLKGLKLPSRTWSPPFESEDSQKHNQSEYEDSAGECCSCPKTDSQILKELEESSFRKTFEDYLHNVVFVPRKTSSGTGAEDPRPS
Insulin receptor (Homo sapiens), sequence (P06213 763-1382 limits assumed): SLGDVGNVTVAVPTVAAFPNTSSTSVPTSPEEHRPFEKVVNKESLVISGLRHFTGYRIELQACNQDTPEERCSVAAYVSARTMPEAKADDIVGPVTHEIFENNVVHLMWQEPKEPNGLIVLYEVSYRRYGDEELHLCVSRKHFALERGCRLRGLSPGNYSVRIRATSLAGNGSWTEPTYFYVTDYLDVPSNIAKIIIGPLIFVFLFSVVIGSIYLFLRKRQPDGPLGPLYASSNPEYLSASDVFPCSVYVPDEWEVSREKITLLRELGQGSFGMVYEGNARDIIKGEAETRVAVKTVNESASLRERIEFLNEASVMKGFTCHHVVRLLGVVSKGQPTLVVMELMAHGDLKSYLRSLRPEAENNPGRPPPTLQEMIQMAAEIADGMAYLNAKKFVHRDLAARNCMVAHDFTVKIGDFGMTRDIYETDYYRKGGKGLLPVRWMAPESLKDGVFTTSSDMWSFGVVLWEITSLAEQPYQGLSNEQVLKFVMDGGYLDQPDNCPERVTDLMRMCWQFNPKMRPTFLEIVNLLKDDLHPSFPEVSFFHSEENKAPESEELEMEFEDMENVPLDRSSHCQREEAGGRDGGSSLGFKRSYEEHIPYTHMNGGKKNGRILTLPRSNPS

The text below walks through data of ChEMBL document CHEMBL2218924, “A broad activity screen in support of a chemogenomic map for kinase signalling research and drug discovery” (Biochem J, 2013).

Turning to `CNc1cc2c(Nc3cccc(Br)c3)ncnc2cn1`, the residual activity in [1] turned out to be 64%; in [2] it was 87%; in assay [3] it was 94%; in assay [4], 96%; in assay [5] it was 94%; in assay [6] it was 108%. In addition, the residual activity in assay [7] was 101%; in assay [8], 92%; in [9], 76%; in assay [10], 91%.

The term residual activity denotes the signal under treatment as a percentage of the control signal.
